Assay outcomes as filed in PubChem.
This is a sample that favours compounds with a hit; in the whole collection about 6.8% have one here.
Cy5 interf NS3h = Cy5 fluorescence quenchers or enhancers, artefact control for HCV NS3 helicase inhibitor project, biochemical, ChemBridge library, Cy5 readout; AID 720488, 2013; Cy5-dT15 DNA with NS3h, fluorescence interference; actives lie on both sides; signal over control mean, under 1 quenches; fluorescence interference ratio at 100 µM; hit rate 6% among 16,000;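 active means compound fluorescence over control fluorescence at most 0.8, a quencher, or at least a set upper limit, an enhancer; inactive means ratio between 0.8 and the set upper limit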
NS3h inh CB = HCV NS3 helicase inhibitors, primary screen, biochemical, fluorescence polarization, ChemBridge library; NS3h Cy5-dT15 DNA binding; hit rate 1.6% among 16,000; Hepatitis C virus NS3 helicase; inhibition, % at 100 µM;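 active means inhibition above the average over every tested compound plus 3 SD, cut at about 40% in these data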
Starred values were filed as active, the others as inactive.

SMILES	Cy5 interf NS3h	NS3h inh CB
Cc1ccccc1N1CCN(C(=S)c2ccc(Cl)cc2)CC1	1	5
O=C1C(=C2c3ccccc3C(=O)C2C2c3ccccc3Oc3ccccc32)C(=O)c2ccccc21 (stereo unspecified)	0.8*	-2
CCCC(=O)Nc1ccc(NC(=O)c2cccc([N+](=O)[O-])c2)cc1	1	9
O=C(Nc1cc(NC(=O)c2ccccc2)cc(C(=O)Nc2nccs2)c1)c1ccccc1	1	-1
CCOc1ccc(-c2nnc(NC(=O)Nc3ccccc3)s2)cc1	0.74*	12
CC(=O)c1ccc(N2C(=O)c3c(Cl)c(Cl)c(Cl)c(Cl)c3C2=O)cc1	0.7*	9
C=CCNC(=O)Nc1ccc2nccnc2c1	1	4
CC(=O)Oc1ccc(-c2cccc(C(=O)NCc3ccccc3)c2)cc1	0.81	29
Cc1ccc(NC(=O)c2cc(NC(=O)c3ccccc3)cc(NC(=O)c3ccccc3)c2)cc1	1	11
CCN(CC)c1ccc(C=Nc2ccc(S(N)(=O)=O)cc2)c(O)c1	1	9
CCOC(=O)C1CCN(S(=O)(=O)c2ccc(NC(C)=O)cc2)CC1	1.1	4
C=CCOc1c(I)cc(/C=C2/C(=O)NC(=O)N(c3ccc(OC)cc3)C2=O)cc1OC	1	8
O=C(C[n+]1ccc(C(=O)NCc2ccccc2)cc1)c1ccc(-c2ccccc2)cc1	0.76*	10
CC(NC(c1ccccc1)(c1ccccc1)c1ccccc1)C(=O)O (stereo unspecified)	0.61*	-2
Cc1ccc(C2CC(C(F)(F)F)n3ncc(C(=O)NCCN4CCOCC4)c3N2)cc1 (stereo unspecified)	0.77*	9
Cc1ccc(N=C(NO)c2ccc(Cl)cc2Cl)cc1	0.68*	15
CCOc1cccc(C(=O)Nc2nnc(C(c3ccccc3)c3ccccc3)s2)c1	1.1	10
O=C1NC(=S)N/C1=C\c1ccc(Oc2ccc([N+](=O)[O-])cn2)cc1	0.98	-1
C=CCN1C(=O)NC(=O)/C(=C\c2ccc(OCc3ccccc3Cl)c(OC)c2)C1=O	1.2*	9
O=C(CCN1C(=O)c2ccccc2C1=O)Nc1ccccc1C(=O)N1CCCC1	0.7*	3
CN1C(=O)C(=Cc2cc([N+](=O)[O-])cc(Br)c2O)C(=O)N(C)C1=O	0.88	30
NC(=O)c1ccc(NC(=O)c2ccccc2[N+](=O)[O-])cc1	0.97	-7
COc1ccc(C2CC(C(F)(F)F)n3nc(C(=O)Nc4ccc5c(c4)OCO5)c(Cl)c3N2)cc1OC (stereo unspecified)	0.98	16
COc1ccccc1OCCNc1cc(Cl)ccc1[N+](=O)[O-]	1	3
CCOC(=O)CC(=O)Nc1ccccc1C(=O)OCC	1.2	0
SMILES	Cy5 interf NS3h	NS3h inh CB
CC1=NN(c2ccc(C)c(C)c2)C(=O)/C1=C/c1ccc([N+](=O)[O-])o1	0.68*	20
CC(=O)c1ccc(NC(=S)NC(=O)c2ccccc2)cc1	0.89	24
CSc1ccccc1NC(=O)c1cc2n(n1)C(C(F)(F)F)CC(c1ccc(Br)cc1)N2 (stereo unspecified)	0.99	-1
O=c1cc(-c2ccccc2)nc2cc(-c3cccs3)[nH]n12	1.2	57*
O=C(Nc1cccc(Cl)c1)c1ccccc1Br	0.8*	-2
C=CCN1C(=O)/C(=C2\SC(=S)N(Cc3ccco3)C2=O)c2ccccc21	0.98	17
C/C(=C\C(=O)c1ccc(Cl)cc1)Nc1cc(C)ccc1Cl	0.92	26
CC(C)CNC(=O)CN(c1ccccc1)S(=O)(=O)c1ccccc1[N+](=O)[O-]	0.69*	20
COc1ccc(C2Nc3ccc4ccccc4c3C3=C2C(=O)CC(C)(C)C3)cc1[N+](=O)[O-] (stereo unspecified)	0.97	9
CCOc1ccc(C(=O)Nc2ccc(Cl)cn2)cc1[N+](=O)[O-]	0.88	-4
CCOc1ccc(N2C(=O)/C(=C/c3ccc(OC)c(OC)c3C(=O)O)SC2=S)cc1	0.9	-3
CC(C)CC(=O)Nc1ccc(I)cc1C(=O)O	1.1	1
CC(=O)CC(=O)Nc1ccc(Cl)c(Cl)c1	1	3
O=C(Nc1ccc(-c2cnc(-c3ccc(NC(=O)c4ccccc4Cl)cc3)nc2)cc1)c1ccccc1Cl	0.72*	16
CC1=C(C(=O)OCc2ccccc2)C(c2ccccc2F)NC(=O)N1 (stereo unspecified)	1.1	16
CCc1ccc(OCC(=O)Nc2cc(Cl)cc(Cl)c2)cc1	1.1	13
COC(=O)c1ccc(-n2ncnc2-c2ccc(OCc3ccccc3)c(OC)c2)cc1	0.9	4
Cc1c(C(=O)Nc2ccc([N+](=O)[O-])cc2)cnn1-c1ccccc1	0.58*	5
COc1ccc(C2N(c3ccccc3)CCN2c2ccccc2)cc1O	0.75*	11
CC1=NN(C(N)=S)C2(O)CC3C(C12)C3(C)C (stereo unspecified)	1.1	3
COc1ccccc1/C=C1/N=C(c2sc3ccccc3c2Cl)OC1=O	1.1	-2
